Compound activity deposited in PubChem by National Center for Advancing Translational Sciences (NCATS).
KB-V1 MDR tox: KB-V1 MDR subline cytotoxicity; KB-V1 MDR cells viability, CellTiter-Glo, 72 h; Potency, µM (titrated, usually from 46.1 µM), most hits filed as cytotoxic; actives 3.4% (n = 400,000); also: nearly all actives have a fitted effect of over 60% in size
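Drug-selected KB-V1 cells, grown in DMEM lacking phenol red with 10% FBS, receive compound titrations; after three days at 37 degrees C, surviving cell ATP is quantified by CellTiter-Glo luminescence and responses normalized and curve-fitted.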
VP16 counter: inhibits Gal4-VP16 luciferase reporter, ROR gamma counter-screen; Drosophila S2 Gal4-VP16 UAS-luciferase, luminescence, 20 h; Potency, µM (top dose mostly 53.6 µM), most hits filed as inhibitors; actives 3.5% (n = 310,000);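 also: Gal4-VP16 expression switched on by copper sulfate through the metallothionein promoter; nearly all actives have a fitted effect of over 50% in size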
KB-3-1 cytotox: KB-3-1 parental cell cytotoxicity | Potency, µM (series often up to 46.1 µM), hits mostly cytotoxic | actives 1.4% (n = 400,000) | KB-3-1 viability, CellTiter-Glo ATP luminescence, 72 h | AID 1347075; also: nearly all actives have a fitted effect of over 60% in size
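Parental KB-3-1 viability, qHTS format: 72 h compound exposure, 37 °C; CellTiter-Glo; media-only wells and DMSO plates as controls; concentration-effect fits on corrected data.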
RORgamma inh: ROR gamma (mouse) transcription inhibition; actives 5.4% (n = 310,000); P51450; Potency, µM (top dose mostly 53.6 µM), hits mostly inhibitors; Drosophila S2 Gal4-RORgamma UAS-luciferase reporter, 20 h; also: nearly all actives have a fitted effect of over 60% in size
Target sequence (P51450 whole entry, looked up, the tested form may be a part): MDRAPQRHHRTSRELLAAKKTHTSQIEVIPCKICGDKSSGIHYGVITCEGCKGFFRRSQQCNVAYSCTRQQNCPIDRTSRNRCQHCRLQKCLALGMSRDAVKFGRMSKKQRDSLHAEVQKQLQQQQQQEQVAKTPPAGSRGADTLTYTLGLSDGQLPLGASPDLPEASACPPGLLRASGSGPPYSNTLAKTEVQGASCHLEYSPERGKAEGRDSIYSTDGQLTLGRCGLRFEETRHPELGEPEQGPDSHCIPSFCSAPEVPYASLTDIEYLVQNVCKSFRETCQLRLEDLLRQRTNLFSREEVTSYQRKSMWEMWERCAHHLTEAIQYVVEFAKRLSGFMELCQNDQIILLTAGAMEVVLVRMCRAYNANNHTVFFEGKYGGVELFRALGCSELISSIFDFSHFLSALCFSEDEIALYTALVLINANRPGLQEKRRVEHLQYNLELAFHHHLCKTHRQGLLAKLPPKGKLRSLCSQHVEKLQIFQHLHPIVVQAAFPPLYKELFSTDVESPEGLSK
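Using a luciferase readout, inhibitors were identified by reduced reporter activity in Drosophila cells coexpressing a copper-inducible Gal4–ROR gamma fusion and UAS-driven Photinus luciferase, incubated 20 hr after 700 uM copper sulfate.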
SW480 rereplic: inducers of DNA re-replication in SW480 colon cancer cells; SW480 DNA re-replication, Hoechst DNA content imaging, 48 h; Potency, µM (highest dose often 46.1 µM), most hits filed as activators; actives 1.8% (n = 340,000); AID 624297; also: nearly all actives have a fitted effect of over 55% in size
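Quantitative HTS format with DMSO vehicle controls; 48 hr drug incubation at 37 C, then 40 min Hoechst staining and scanning imager measurement at 405 nm excitation.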
MCF10A rereplic: induces DNA re-replication in MCF 10a normal breast cells; MCF 10A DNA re-replication, Hoechst nuclear intensity, 48 h; Potency, µM (titrated, usually from 46.1 µM), actives largely listed as activators; actives 2.9% (n = 350,000); AID 624296; also: nearly all actives have a fitted effect of over 50% in size
Each line names hits and unclear results; the compound was inactive in the other large screens. A selection: hits, their analogues and other compounds. The true share with any hit is near 10%. Calls follow the shape of the dose curve; as a rule, active = well fitted curve in the direction sought with a large enough effect; inconclusive = small, poorly fitted or top-dose-only effect, or another doubt; inactive = no such curve, though single readings can be large; an effect the other way counts as inactive or inconclusive.

C[C@H](CO)N1C[C@H](C)[C@H](CN(C)S(=O)(=O)c2cccc(F)c2)OCc2ccccc2-c2c(n(C)c3ccccc23)C1=O	KB-3-1 cytotox 23.1µM (no result: VP16 counter, RORgamma inh, SW480 rereplic, MCF10A rereplic)
COc1ccccc1-c1nc(=S)c(C(C)=O)c(C)[nH]1	VP16 counter inconclusive, RORgamma inh 5.62µM
CCNC(=S)Nc1scc(-c2ccccc2)c1C(=O)OCC	KB-V1 MDR tox inconclusive, VP16 counter 2.5µM, KB-3-1 cytotox inconclusive, RORgamma inh 1.4µM, MCF10A rereplic inconclusive
COc1ccccc1-c1ccc2ncnc(Nc3ccccc3)c2c1	none (no result: KB-V1 MDR tox, KB-3-1 cytotox, SW480 rereplic, MCF10A rereplic)
Cc1oc2ccc(NS(=O)(=O)c3ccc(F)cc3)cc2c1C(=O)O	none
O=c1cc(-c2ccccc2)nc2cc(-c3ccc(Br)cc3)[nH]n12	MCF10A rereplic 3.3µM
COc1cc(/C=N/NC(=Nc2ccc(C)cc2)c2nc3ccccc3s2)ccc1O	VP16 counter inconclusive, RORgamma inh 7.1µM, SW480 rereplic inconclusive, MCF10A rereplic inconclusive
COc1ccc(OC)c(/C=C/C(=O)N2CCN(S(=O)(=O)c3ccc(C)cc3C)CC2)c1	KB-V1 MDR tox 3.7µM, KB-3-1 cytotox inconclusive (no result: VP16 counter, RORgamma inh)
CCN(CC)c1ccc(/C=N/NC(=O)CCC(=O)NCc2ccccc2)c(O)c1	VP16 counter inconclusive, KB-3-1 cytotox inconclusive, RORgamma inh 3.2µM, SW480 rereplic inconclusive, MCF10A rereplic inconclusive
COc1ccc2c(c1)O/C(=C\c1ccco1)C2=O	MCF10A rereplic inconclusive
CCC(=O)Nc1ccc(NC(=O)CSc2nc3cc4c(cc3cc2C)CCC4)cc1	none
CN1CCN(S(=O)(=O)c2ccc(NC(=S)NC(=O)c3ccc(Cl)cc3)cc2)CC1	KB-V1 MDR tox inconclusive, VP16 counter inconclusive, RORgamma inh 3.2µM, MCF10A rereplic inconclusive
Cc1cccc(C)c1OCc1n[nH]c(=S)n1-c1ccccc1	VP16 counter inconclusive, RORgamma inh 1.3µM
CCCCN(C)c1c(C)nc2ccc(C(=O)Nc3ccc(OC)c(OC)c3)cn12	none (no result: VP16 counter, RORgamma inh, SW480 rereplic, MCF10A rereplic)
CC(NC(=S)Nc1ccc(F)cc1)c1ccccc1 (centres undefined)	VP16 counter 7.9µM, KB-3-1 cytotox inconclusive, RORgamma inh 7.1µM
CCN(C(=S)Nc1cccc(C)c1)c1ccccc1	VP16 counter inconclusive, RORgamma inh 16µM
COc1ccc(/C=N\NC(=O)c2cccc([N+](=O)[O-])c2)cc1Cn1cc([N+](=O)[O-])cn1	none (no result: KB-V1 MDR tox, KB-3-1 cytotox, SW480 rereplic, MCF10A rereplic)
NS(=O)(=O)c1ccc(NC(=S)NCc2cccs2)cc1	none
COc1ccccc1OS(=O)(=O)c1ccc(NC(C)=O)cc1	none
S=c1[nH]nc(-c2ccc(Cl)cc2)n1-c1ccc(Cl)cc1	VP16 counter 7.08µM, RORgamma inh 7.08µM
CN(C)S(=O)(=O)c1cccc(NC(=O)CSc2nc3c(cc2C#N)C(=O)CC(C)(C)C3)c1	KB-V1 MDR tox 16µM, KB-3-1 cytotox 21µM, RORgamma inh inconclusive, SW480 rereplic 16µM, MCF10A rereplic 15µM
c1ccc(Cn2nnc3c(N4CCc5ccccc5C4)ncnc32)cc1	KB-V1 MDR tox 14.6µM, MCF10A rereplic inconclusive
COc1ccc(COC(=O)C2=C(C)NC(=O)CC2c2cccc(Cl)c2Cl)cc1 (centres undefined)	none (no result: VP16 counter, RORgamma inh, SW480 rereplic, MCF10A rereplic)
O=c1ccc(-c2ccccc2)nn1Cc1ccccc1	none (no result: VP16 counter, RORgamma inh)
CCOC(=O)C1(Cc2cccc(Cl)c2)CCCN(C(=O)CN2C(=O)CSC2=O)C1 (centres undefined)	VP16 counter inconclusive
Cc1ccc2oc(C(=O)N(Cc3cccc(F)c3)C3CCS(=O)(=O)C3)c(C)c2c1 (centres undefined)	none (no result: VP16 counter, RORgamma inh, SW480 rereplic, MCF10A rereplic)
CC(OC(=O)Cn1nnc2ccccc21)C(=O)NC1CCCC1 (centres undefined)	KB-3-1 cytotox inconclusive
COc1ccc(OCC(=O)Nc2cc(-c3nc4ccccc4o3)ccc2Cl)cc1	KB-V1 MDR tox inconclusive (no result: VP16 counter, RORgamma inh, SW480 rereplic, MCF10A rereplic)
CS(=O)(=O)Nc1cccc(-c2nccc(NCc3ccccc3)n2)c1	none (no result: KB-V1 MDR tox, KB-3-1 cytotox, SW480 rereplic, MCF10A rereplic)
O=C(NCc1ccco1)C(c1ccco1)N(Cc1cccs1)C(=O)Cn1nnc2ccccc21 (centres undefined)	none
CCCN(C)C1CN(Cc2cn(Cc3ccccc3)nn2)S(=O)(=O)C1 (centres undefined)	none (no result: VP16 counter, RORgamma inh, SW480 rereplic, MCF10A rereplic)
N#C/C(=C\c1cn(CC(=O)N2CCCCC2)c2ccccc12)C(=O)NCc1ccc2c(c1)OCO2	KB-V1 MDR tox 26µM, SW480 rereplic 1.6µM
